# In PubChem BioAssay:
# “And” between values parts separate entries of the source, which are not always exact repeats. Equal values may be shown once. The source made the active and inactive calls. Cut-off read from the data, not from the text of the source, unless noted: active = parasite load remaining mostly below about 12% (no sharp cut-off); inactive = mostly above about 10%.
# How the values were obtained:
# [1] = liver-stage malaria parasite growth inhibition, primary screen, cell-based, HepG2, luciferase luminescence, HepG2 viability (AID 624349);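 note: 100% = mean of DMSO negative control wells on the same plate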; conditions: P. berghei liver stage in HepG2, luciferase luminescence, concentration not given here; parasite load remaining: stronger effect = lower value; viability: measured here: HepG2 viability without parasites
# [2] = tested on: Hepatitis C virus NS3 helicase; test: HCV NS3 helicase inhibitors, primary screen, biochemical, fluorescence polarization, LOPAC1280 library (AID 687035; in the data active = inhibition above about 37%); conditions: Purified HCV NS3 helicase, Cy5-dT15 ssDNA binding fluorescence polarization; stronger effect = higher value; concentration not given here
# [3] = Cy5 fluorescence quenching or enhancement artefacts, artefact control for HCV NS3 helicase inhibitor project, biochemical, LOPAC1280 (AID 687037; call rule not given here); conditions: Cy5-DNA-NS3h complex fluorescence interference counterscreen
# [4] = stimulators of nuclear beta-catenin in C2C12, primary screen, imaging, WNT3A-conditioned medium, mouse C2C12, NPC library (AID 1117326; in the data active = nuclear beta-catenin stimulation mostly above about 4.2%, no sharp cut-off; inactive = mostly below about 10%); conditions: stronger effect = higher value
SMILES,parasite load remaining [1],viability [1],inhibition [2],fluorescence ratio (interference) [3],nuclear beta-catenin stimulation ([4]; at 10 µM),"nuclear beta-catenin stimulation ([4]; stimulation, at 2 µM) [%]"
O=C1CCc2cc(OCCCCc3nnnn3C3CCCCC3)ccc2N1,56.8% (inactive) and 129% (inactive) and 31.4% (inactive),104% and 87.2% and 96.2%,-1% (inactive),1 (inactive),1.1% (inactive),1
CN(C)[C@@H]1C(=O)C(C(N)=O)=C(O)[C@@]2(O)C(=O)C3=C(O)c4c(O)ccc(Cl)c4[C@@H](O)[C@H]3C[C@@H]12,68.4% (inactive) and 96.7% (inactive) and 81.2% (inactive),95.5% and 71.1% and 88.6%,-3% (inactive),1 (inactive),6.3% (inactive),4.3
CCCCNc1c(C(=O)OCC)c(C)nc2c1cnn2CC,80.1% (inactive),77.6%,-5% (inactive),1 (inactive),-0.5% (inactive),1.7
CC(=O)N[C@@H](CS)C(=O)O,106% (inactive) and 79.1% (inactive),72.7% and 91.5%,0% (inactive),0.9 (inactive),2.6% (inactive),-1.4
Cc1nnc(SCC2=C(C(=O)O)N3C(=O)[C@@H](NC(=O)Cn4cnnn4)[C@H]3SC2)s1,82.1% (inactive) and 85.3% (inactive) and 68.8% (inactive),98.8% and 78.7% and 99.1%,-3% (inactive),0.9 (inactive),0.1% (inactive),0.2
C[N+](C)(C)CCCCCC[N+](C)(C)C,28% (inactive) and 143% (inactive) and 127% (inactive),48% and 87.6% and 90.7%,0% (inactive) and -2% (inactive),1 (inactive),-0.3% (inactive),-1.6
CN(C)CCOC(=O)COc1ccc(Cl)cc1,72.9% (inactive) and 143% (inactive),96.7% and 93.9%,0% (inactive),1 (inactive),-0.6% (inactive),1
CC(=O)OC(C)C[N+](C)(C)C (configuration not stated),94% (inactive) and 73.8% (inactive) and 58% (inactive),94.5% and 73.8% and 92.8%,-2% (inactive),0.9 (inactive),1.5% (inactive),3.2
Cn1cnc2c1c(=O)[nH]c(=O)n2C,101% (inactive) and 137% (inactive) and 62.6% (inactive),101% and 74.3% and 103%,-5% (inactive),1 (inactive),0.9% (inactive),1
C[C@H]1O[C@@H](n2cc(F)c(=O)[nH]c2=O)[C@H](O)[C@@H]1O,43.4% (inactive),83%,-1% (inactive),1 (inactive),1.3% (inactive),0.4
C[C@H]1c2cccc(O)c2C(O)=C2C(=O)[C@]3(O)C(O)=C(C(N)=O)C(=O)[C@@H](N(C)C)[C@@H]3[C@@H](O)[C@@H]21,95% (inactive) and 57.5% (inactive) and 31.3% (inactive),76.2% and 97.6% and 73.5%,-1% (inactive),1 (inactive),-0.3% (inactive),3.8
NCCS,22.7% (inactive) and 38.2% (inactive),94.3% and 106%,-2% (inactive),1 (inactive),0.2% (inactive),3.8
Nc1ccc(S(=O)(=O)Nc2ccnn2-c2ccccc2)cc1,33% (inactive) and 120% (inactive) and 106% (inactive),49.4% and 69.4% and 93.2%,1% (inactive),1 (inactive),0.1% (inactive),-0.2
O=NN(CCCl)C(=O)NCCCl,30.7% (inactive),104%,-4% (inactive),1 (inactive),4.9% (inactive),1.3
NCCCCCC(=O)O,112% (inactive) and 74.1% (inactive) and 56.9% (inactive),104% and 74.3% and 90.5%,1% (inactive),0.9 (inactive),2.8% (inactive),-1
Cn1c(=O)c2c(ncn2C)n(C)c1=O,89.2% (inactive) and 70.9% (inactive),73.1% and 94.9%,-2% (inactive),1 (inactive),0.2% (inactive),3.1
C=Cc1c(C)c2cc3[nH]c(cc4nc(cc5nc(cc1[nH]2)C(C)=C5CCC(=O)O)C(CCC(=O)O)=C4C)c(C)c3C=C,108% (inactive),65.3%,140% (active),2 (active),-3.7% (inactive),0.1
Nc1c2c(nc3ccccc13)CCCC2O (configuration not stated),125% (inactive) and 39.9% (inactive),110% and 112%,-4% (inactive),1 (inactive),-0.8% (inactive),-0.9
NS(=O)(=O)c1cc2c(cc1Cl)NC(C1CC3C=CC1C3)NS2(=O)=O (configuration not stated),56.1% (inactive),133%,-1% (inactive),1 (inactive),0.8% (inactive),0
C=CC(N)CCC(=O)O (configuration not stated),117% (inactive) and 83.3% (inactive) and 20.7% (inactive),112% and 77.9% and 99.3%,0% (inactive),1 (inactive),1.7% (inactive),0.5
C[N+]1(CCCCC[N+]2(C)CCCC2)CCCC1,24.8% (inactive) and 111% (inactive) and 94.9% (inactive),48.6% and 96% and 89.3%,4% (inactive),1 (inactive),-1.8% (inactive),0.5
Cc1cn[nH]c1,51% (inactive),102%,-3% (inactive),0.9 (inactive),-2.1% (inactive),-2
